This is an account of results in PubChem BioAssay AID588397 (National Center for Advancing Translational Sciences (NCATS), 2011).

Among all 1,300 compounds or so, about 1,000 (77%) were called active. Inconclusive results (about 7%) are left out. So high a share suggests a set chosen from earlier hits. The list shows a part of the results. Values without a mark were called inactive. Calls come from the whole dose curve; as a rule, active = well fitted inhibition curve with a large enough effect; inconclusive = small, poorly fitted or top-dose-only effect; inactive = no such curve, though single readings can be large or run the other way.
% is set by controls: 0 for no effect and ±100 for the full control effect; potency is the fitted concentration of half-maximal effect.

The assay is described as follows: qHTS of small molecules that selectively kill Giardia lamblia: Hit Validation.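 Note: viability measured as ATP content by luminescence so killing lowers signal; trophozoites exposed to compounds for 48 h anaerobically at 37 °C; nearly all actives have a fitted effect of over 65% in size.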 The conditions noted are these: Giardia lamblia trophozoite viability, dose-response; series mostly up to 38.3 µM; activity change, negative = killing: at the top concentration. In a few lines:
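Trophozoites 100 cells/well + cpd; 48 hrs, 37 deg C, anaerobic. ATPLite 1-Step added, 15-30 min RT, luminescence read (ATP-based viability).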
Background: Quantitative high-throughput screening tests each substance at several concentrations.
Regarding `COc1ccc(N(Cc2ccccc2)C(=O)OC(C)(C)C)c(C(=O)N(C)OC)c1`, the “activity change, negative = killing” value is -1.53%.
On the same count and under the same terms, under `Cc1c(NC(=O)c2cc(-c3ccc(Cl)c(Cl)c3)on2)c(=O)n(-c2ccccc2)n1C` stands -4.32%.
Regarding `O=c1c(-c2cccc([N+](=O)[O-])c2)[n+]([O-])c2ccccc2n1O`, the Potency is 5.16 µM (active).
Same read-out and setting: under `[O-][n+]1c2cc(C(F)(F)F)ccc2c2n1CCN=C2c1ccc(Cl)cc1` stands 0.41 µM (active); under `Cc1ccc(C(=O)Nc2ccc3c(c2)OCCO3)o1`, 7.29 µM (active).
`CC(C)CC(=O)Nc1ncc([N+](=O)[O-])s1`: the Potency is 0.206 µM (active).
As to `CCOC(=O)Cc1csc(SCC(=O)NC2CCCCC2)n1`, the “activity change, negative = killing” value was -6.03%.
Consider `CCn1ncc([N+](=O)[O-])c1C(=O)Nc1nc2cccc(C)c2s1`, for which the Potency is 4.1 µM (active).
Turning to `COC(=O)Nc1nc2ccc(C(=O)c3cccs3)cc2[nH]1`, the Potency is 0.23 µM (active).
In the case of `COCCn1c(C)cc(/C=C2\NC(=S)N(C)C2=O)c1C`, the “activity change, negative = killing” value is -34.6%.
Take `COC(=O)[C@]1(C)N[C@H](CN(C)S(=O)(=O)c2ccc(-c3ccccc3)cc2)[C@@H]2C(=O)N(Cc3ccccc3)C(=O)[C@@H]21`: the “activity change, negative = killing” value was -4.41%.
In the case of `COC1C(OC(=O)/C=C/C=C/C=C/C=C/C(=O)O)CCC2(CO2)C1C1(C)OC1CC=C(C)C` (stereo unspecified) (tested in a mixture with another compound), the Potency was 0.0015 µM (active).
Turning to `O=[N+]([O-])c1ccccc1S(=O)(=O)Oc1ccc(/C=N/n2cnnc2)cc1`, the Potency is 0.516 µM (active).
For `O=C(Nc1cccnc1)c1ccc([N+](=O)[O-])s1`, the Potency is 2.05 µM (active).
Turning to `CCN(Cc1ccncc1)C(=O)CC1C(=O)NCCN1Cc1ccc(F)c(F)c1` (stereo unspecified), the “activity change, negative = killing” value is 2.79%.
Consider `Cc1cc([N+](=O)[O-])nn1Cc1ccc(F)cc1`, for which the Potency was 2.9 µM (active).
For `N#C/C(=C(/O)c1ccc([N+](=O)[O-])o1)c1nc2ccccc2[nH]1`, the Potency was 0.326 µM (active).
Take `CC(C)Oc1cc(O)c2c(=O)c(-c3ccc(O)cc3)coc2c1`: the Potency is 0.516 µM (active).
For `O=[N+]([O-])c1nn(-c2ccccc2)n(O)c1=NCCc1ccccc1`, the Potency was 3.26 µM (active).
For `CCc1ccccc1NC(=O)CC(NCc1ccccc1)C(=O)O` (stereo unspecified), the “activity change, negative = killing” value was -10.3%.
For `CC(Oc1cccnc1[N+](=O)[O-])C(=O)Nc1ccc(F)cc1` (stereo unspecified), the Potency was 5.16 µM (active).
Consider `COc1ccc(Cc2noc(CN(C)Cc3ccc(-n4cccn4)cc3)n2)cc1OC`, for which the “activity change, negative = killing” value is -6.65%.
In the case of `O=C(CSc1nnc(NC(=O)c2c(F)cccc2F)s1)Nc1ccc(F)cc1`, the “activity change, negative = killing” value is -33.4%.
In the case of `CCOc1ccccc1NS(=O)(=O)c1c[nH]c(C(=O)OC)c1`, the “activity change, negative = killing” value was -6.56%.
In the case of `O=[N+]([O-])/C(Cl)=C(/NCCO)C(Cl)=C(Cl)Cl`, the Potency was 0.259 µM (active).
On the same count and under the same terms, in the case of `CC(NC(=O)COc1cccnc1[N+](=O)[O-])c1ccc(F)cc1` (stereo unspecified) it was 5.79 µM (active).
On to `COc1cc(C(=O)NC(=S)Nc2ccc(Cl)cn2)cc(OC)c1OC`, for which the “activity change, negative = killing” value was -7.19%.
Regarding `Cc1onc(-c2ccccc2)c1C(=O)N(Cc1ccccc1)C(C)C`, the “activity change, negative = killing” value was -12.6%.
For the compound `CS/C(Nc1cc(Cl)ccc1Cl)=C(/C#N)C(=O)c1ccco1`, the Potency is 5.79 µM (active).
Regarding `O=C(O)C1CCCN1S(=O)(=O)c1ccc(Br)cc1` (stereo unspecified), the “activity change, negative = killing” value is 1.98%.
As to `Cc1ccccc1NC(NC(=O)OCCn1c([N+](=O)[O-])cnc1C)C(Cl)(Cl)Cl` (stereo unspecified), the Potency was 0.729 µM (active).
Regarding `O=C1c2cc(F)ccc2-n2c1nc1ccccc1c2=O`, the Potency was 1.83 µM (active).
In the case of `O=C(NCCO)c1ccc2c3n(nc2c1)-c1ccccc1CO3`, the Potency is 3.26 µM (active).
Consider `CCC(=O)N1CCN(c2ccc(Cl)cc2NC(=O)c2ccc([N+](=O)[O-])o2)CC1`, for which the Potency is 1.16 µM (active).
Take `CCC12CN3CC(CC)(CN(C1)C3c1ccc([N+](=O)[O-])o1)C2=O` (stereo unspecified): the Potency is 4.1 µM (active).
As to `CN=c1scc(-c2ccccc2F)n1/N=C(\C)c1cccnc1`, the Potency was 4.1 µM (active).
As to `Cn1c(/C(C#N)=C(\O)c2ccc([N+](=O)[O-])s2)nc2ccccc21`, the Potency was 1.16 µM (active).
Consider `O=c1[nH]c2cccnc2n1-c1ccc([N+](=O)[O-])cc1`, for which the Potency was 1.83 µM (active).
On to `COc1ccc(CCN=c2c([N+](=O)[O-])nn(-c3cccc(C)c3)n2O)cc1OC`, for which the Potency is 5.16 µM (active).
In the case of `O=c1/c(=C/c2ccc(O)c([N+](=O)[O-])c2)sc2nc3ccccc3n12`, the Potency was 2.59 µM (active).
On to `COc1ccc(-c2nc(NCCCN(C)C)c3ccccc3n2)cc1`, for which the Potency was 0.818 µM (active).
The same measure, in the same setting: in the case of `O=C(Nc1ccccc1N1CCOCC1)c1ccc([N+](=O)[O-])o1` it was 1.3 µM (active).
On to `Cc1nn2c3cc(N4CCOCC4)ccc3nc2c2ccccc12`, for which the Potency is 1.03 µM (active).
With `O=C(Nc1ncc([N+](=O)[O-])s1)C1CC(=O)N(c2ccc(F)cc2)C1` (stereo unspecified), the Potency is 1.03 µM (active).
As to `CC(C)(C)c1cc(C(=O)N/N=C/c2ccc([N+](=O)[O-])s2)n[nH]1`, the Potency was 3.65 µM (active).
`N#C/C(=C\c1ccc(O)c([N+](=O)[O-])c1)C(=O)NCc1ccccc1`: the Potency is 3.26 µM (active).
On to `Cc1ccc(S(=O)(=O)N2[C@@H](c3ccccc3)C(C(=O)O)=CC[C@H]2c2cccc(Cl)c2)cc1`, for which the Potency is 0.103 µM (active).
Consider `O=C(NNC(=O)c1ccncc1)Nc1cccc([N+](=O)[O-])c1`, for which the “activity change, negative = killing” value is -9.26%.
In the case of `Nc1ccc[n+](CC(=O)c2ccc(F)cc2)c1`, the Potency was 2.31 µM (active).
In the case of `CS(=O)(=O)N1CCN(c2ccc(NC(=O)c3ccc([N+](=O)[O-])o3)cc2)CC1`, the Potency was 0.579 µM (active).
Take `O=C(/C=C/c1ccc([N+](=O)[O-])s1)N1CCN(c2ccccc2)CC1`: the Potency was 1.45 µM (active).
`CCN(CC)CCCNc1nc2ccccc2c2[nH]c3ccc(OC)cc3c12`: the Potency is 0.183 µM (active).
In the case of `CCCCCCCC(=O)N/N=C/c1ccc([N+](=O)[O-])o1`, the Potency is 0.579 µM (active).
As for `COc1ccc(C2=NCCn3c2c2ccc(C(F)(F)F)cc2[n+]3[O-])cc1`, the Potency was 0.0729 µM (active).
Still for that read-out and setting: in the case of `O=C(COc1cccnc1[N+](=O)[O-])NCc1ccco1` it was 6.5 µM (active); in that of `COC(=O)c1ccc(Nc2ccc3nonc3c2[N+](=O)[O-])cc1`, 2.05 µM (active); in that of `O=C(NCc1ccco1)c1ccc([N+](=O)[O-])o1`, 1.83 µM (active).
As for `CCc1ccc(S(=O)(=O)Nc2ccc(-c3ccc4nnc(C)n4n3)cc2)s1`, the “activity change, negative = killing” value was -30%.
Turning to `COC(=O)c1sc(NC(=O)COc2cccnc2[N+](=O)[O-])c(C(=O)OC)c1C`, the Potency was 4.1 µM (active).
For `O=[N+]([O-])c1nn(-c2ccc3c(c2)OCCO3)n(O)c1=NCc1ccccc1Cl`, the Potency is 4.6 µM (active).
With `COc1cc(C2C(C(=O)c3ccc(C)o3)=C(O)C(=O)N2c2cc(C)on2)ccc1OCc1ccccc1` (stereo unspecified), the “activity change, negative = killing” value is -44.3%.
